An excerpt weighted towards active compounds, which were near 3.2% of everything screened.
GLP-1R inv ag: qHTS of GLP-1 Receptor Inverse Agonists (Inhibition Mode); Glucagon-like peptide 1 receptor (Homo sapiens), P43220; HEK293 GLP-1R CRE-luciferase, luminescence, 24 h; GLP-1R form is constitutively active; Potency, µM (top dose mostly 38.3 µM), hits mostly inhibitors; hit rate 1.6% among 410,000; AID 624417, 2012; also: nearly all actives have a fitted effect of over 55% in size
Target sequence (P43220 whole entry, looked up): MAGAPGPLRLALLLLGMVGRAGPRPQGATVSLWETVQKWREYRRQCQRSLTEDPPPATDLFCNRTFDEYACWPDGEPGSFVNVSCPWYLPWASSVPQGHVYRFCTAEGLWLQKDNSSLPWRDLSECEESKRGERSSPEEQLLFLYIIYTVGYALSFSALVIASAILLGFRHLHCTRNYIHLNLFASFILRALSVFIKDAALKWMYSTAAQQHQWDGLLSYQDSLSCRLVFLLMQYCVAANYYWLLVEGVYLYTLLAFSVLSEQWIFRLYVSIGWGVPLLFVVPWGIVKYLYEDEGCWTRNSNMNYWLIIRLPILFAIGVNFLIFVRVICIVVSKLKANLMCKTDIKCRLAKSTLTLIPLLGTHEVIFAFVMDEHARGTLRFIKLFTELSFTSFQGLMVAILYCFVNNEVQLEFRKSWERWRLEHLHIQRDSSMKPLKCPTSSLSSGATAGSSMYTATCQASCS
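HEK293 cells stably co-expressing constitutively active GLP-1R and a cAMP-responsive luciferase reporter were seeded in DMEM with 10% Nu serum, given compounds after 12 h, and incubated 24 h at 37 deg C. Luminescence was then read.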
GLP1R cytotox: qHTS of GLP-1 Receptor Inverse Agonists: Cytotox Screen. hit rate 0.13% among 410,000. Potency, µM (top dose mostly 38.3 µM), actives largely listed as inhibitors. HEK293 cAMP-luciferase reporter cells, luminescence, 24 h. AID 624418, 2012;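 also: loss of luciferase light is scored as toxicity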
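1536-well qHTS counterscreen of the MLSMR; 200 cells/uL, 12 h pre-incubation, 23 nL cpd, 24 h at 37 deg C 5% CO2, luciferase detection reagent, 12 min RT, luminescence. Inhibition = undesired.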
ClpP mod: qHTS Assay for Activators of ClpP | hit rate 1.9% among 340,000 | purified B. subtilis ClpP, FRET peptide cleavage, 20 min | Potency, µM (doses to about 57.5 µM) | ATP-dependent Clp protease proteolytic subunit (Bacillus subtilis (strain 168)), P80244; active = well fitted falling curve with a large enough effect; inconclusive = small, poorly fitted or top-dose-only effect; inactive = no such curve, though single readings can be large or run the other way; also: the source files actives as falling curves though it sought activators and does not explain the sign; nearly all actives have a fitted effect of over 65% in size
Target sequence (P80244 whole entry, looked up): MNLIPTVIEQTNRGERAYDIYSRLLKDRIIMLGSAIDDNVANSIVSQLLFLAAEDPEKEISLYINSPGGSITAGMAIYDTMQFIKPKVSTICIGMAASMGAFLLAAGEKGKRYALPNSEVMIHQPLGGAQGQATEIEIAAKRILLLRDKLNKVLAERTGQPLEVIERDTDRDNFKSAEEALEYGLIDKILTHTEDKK
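FRET quenching reversal measured ClpP activation: 10 microg/mL B. subtilis ClpP at pH 8 with the FRET-FV decapeptide, read at 430 nm after 320 nm excitation. The 20-min minus 0-min signal was scaled between DMSO/no-enzyme wells and ADEP (5.8 microM final).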
GLP-1R agonist: qHTS of GLP-1 Receptor Agonists; Glucagon-like peptide 1 receptor (Homo sapiens), P43220; HEK293 GLP-1R CRE-luciferase, luminescence, 4-6 h; cells express a hypersensitive GLP-1R form; Potency, µM (series often up to 45.6 µM), usual class: activators; hit rate 0.007% among 380,000
Each line names hits and unclear results; the compound was inactive in the other large screens. Unless noted, calls follow the shape of the dose curve; as a rule, active = well fitted curve in the direction sought with a large enough effect; inconclusive = small, poorly fitted or top-dose-only effect, or another doubt; inactive = no such curve, though single readings can be large; an effect the other way counts as inactive or inconclusive.

CCN(CC)CCCN(Cc1cc2cc(OC)c(OC)cc2[nH]c1=O)C(=O)Nc1ccccc1	ClpP mod 32µM
COc1ccccc1N1CCN(C(=O)CSc2nc3ccccc3nc2N2CCCCC2)CC1	GLP-1R inv ag 5µM
COc1ccc(-c2nnc(SCC(=O)N3CCC(C)CC3)o2)cc1	none (no result: GLP-1R agonist)
COc1ccc(CN2C[C@H]3CCCN3c3cc(Br)ccc3S2(=O)=O)cc1	GLP-1R inv ag 0.89µM
CC1(C)CC(=O)C=C(Nc2ccc(OCC(F)(F)C(F)F)cc2)C1	GLP-1R inv ag inconclusive, ClpP mod 18µM
COc1cccc(C(=O)N2CCc3c([nH]c4ccccc34)C2c2ccc(SC)cc2)c1 (stereo not drawn)	GLP-1R inv ag 7.9µM (no result: GLP-1R agonist)
C[C@H](CO)N1C[C@H](C)[C@H](CN(C)C(=O)Nc2ccc(F)cc2)OCc2ccccc2-c2c(n(C)c3ccccc23)C1=O	GLP-1R inv ag 10µM
CCN(c1ccccc1)S(=O)(=O)c1ccc(-c2cc(C)no2)s1	GLP-1R inv ag inconclusive (no result: GLP-1R agonist)
CC1CCN(C(=O)c2ccccc2SCC(=O)NCC2CCCCC2)CC1	GLP-1R inv ag inconclusive, ClpP mod 22µM
N#Cc1c(NCCO)nc(NCc2ccccc2)c2c1CCN(Cc1ccccc1)C2	GLP-1R inv ag inconclusive, ClpP mod 10µM
CCNC(=O)C1CCCN(Cc2ccc(OCc3ccccc3)cc2)CC1 (stereo not drawn)	none
Cc1ccc(-c2cc(-c3ccc4c(c3)NC(=O)CO4)nc3c2COc2ccc(C)cc2-3)cc1	none
O=C(N/N=C\c1ccncc1)c1ccccc1O	none (no result: ClpP mod)
CC1(C)CC2CC(C)(CN2C(=O)COC(=O)c2ccc(Cl)c(N)c2)C1 (stereo not drawn)	ClpP mod inconclusive
CCN1CCN(C(=O)c2ccc3nc(-c4ccccc4)c(-c4ccccc4)nc3c2)CC1	GLP-1R inv ag inconclusive, ClpP mod 16µM
Cc1ccccc1Cn1c(CN2CCCC(C)C2)nc2c1c(=O)n(C)c(=O)n2C (stereo not drawn)	GLP-1R inv ag inconclusive (no result: GLP-1R agonist)
COc1ccccc1C(=O)Nc1nc2nc(C)cc(=O)n2[nH]1	none (no result: GLP-1R agonist)
Cc1ccc2onc(CC(=O)N3CCN(c4ccc(F)cc4)CC3)c2c1	none (no result: GLP-1R agonist)
O=C(CSCc1ccccc1)N/N=C/c1ccccc1OCc1ccccc1	none
CCn1cc2nc(SCC(=O)Nc3ccc(OC)c(OC)c3)n(Cc3ccc(Cl)cc3)c(=O)c2n1	none
COCCNC(=O)c1c[nH]c2ccc(S(=O)(=O)N3CCOCC3)cc2c1=O	none
O=C(NC1CCCCC1)c1ccc2c(c1)N(Cc1ccccc1F)C(=O)c1ccccc1S2	none (no result: GLP-1R agonist)
CC(=O)NCC(=O)OCC(=O)c1ccc2ccccc2c1	ClpP mod 28.2µM
Cc1ccc(-n2c(-c3ccccc3)n[nH]c2=S)c(C)c1	GLP-1R inv ag inconclusive, GLP1R cytotox 10µM
CCOC(=O)c1[nH]c2ccc(OC)cc2c1NC(=O)c1cccc(OC)c1	GLP-1R inv ag inconclusive
COc1cccc(CC2(CO)CCCN(Cc3cn[nH]c3C3CCCCC3)C2)c1 (stereo not drawn)	GLP-1R inv ag inconclusive
CCN(C(=O)COC(=O)c1ccc2c(c1)OCO2)c1ccc(F)cc1	GLP-1R inv ag inconclusive, ClpP mod 28µM
Brc1c(CSc2nc3ccccc3o2)nc2ncccn12	ClpP mod 25µM
CC(=O)c1ccc(OCC(O)CN(C)CCOc2ccc(Br)cc2)cc1 (stereo not drawn)	GLP-1R inv ag 10µM (no result: ClpP mod)
Cc1onc(-c2ccccc2Cl)c1C(=O)NC(=S)Nc1ccccc1F	GLP-1R inv ag inconclusive, GLP1R cytotox inconclusive
CS(=O)(=O)c1ccccc1C(=O)N(CCc1ccccc1)Cc1ccccc1	GLP-1R inv ag inconclusive
CCc1cccc2c(C(O)c3c[nH]c4ccccc34)c[nH]c12 (stereo not drawn)	none (no result: GLP-1R inv ag, GLP1R cytotox, GLP-1R agonist)
O=C(Nc1cccc(OCC(=O)N2CCOCC2)c1)c1cccc([N+](=O)[O-])c1	none
Cc1cccc(C(=O)N(CCc2ccccc2)Cc2ccccc2)c1[N+](=O)[O-]	GLP-1R inv ag 3.2µM
Cc1ccccc1S(=O)Cc1ccc(C(=O)N2CCN(c3cccc(C)c3C)CC2)o1 (stereo not drawn)	GLP-1R inv ag 1.1µM (no result: GLP-1R agonist)
CCc1cccc(C)c1NC(=O)CN(C)Cc1cccc(F)c1	GLP-1R inv ag 8.91µM
C[C@@]12CCC=C[C@H]1[C@H](c1ccc3ccccc3c1/C=C/c1ccccc1)N(Cc1ccccc1)C2=O	ClpP mod inconclusive
CCN(Cc1cc2cc(OC)ccc2[nH]c1=O)C(=O)Cc1ccc(OC)cc1	ClpP mod 28.2µM
COc1ccc(CNc2nc3c(S(=O)(=O)c4ccccc4)nnn3c3ccc(Cl)cc23)cc1	ClpP mod inconclusive (no result: GLP-1R agonist)
CNc1nn(-c2cccc(Cl)c2)nc1N	GLP-1R inv ag inconclusive, ClpP mod 32µM
COc1ccccc1CNc1nc(-c2ccco2)nn1S(=O)(=O)c1ccc2ccccc2c1	none (no result: GLP-1R agonist)
Cc1nnc(C(C)C)n1C1C[C@H]2CC[C@@H](C1)N2CC[C@H](NC(=O)C1CCC(F)(F)CC1)c1ccccc1 (stereo partly drawn)	none (no result: GLP-1R inv ag, GLP1R cytotox, ClpP mod)
COc1cc(NC(=O)NCCc2c(C)nn(C)c2C)cc(OC)c1OC	none (no result: GLP-1R agonist)
Cc1ccc(NC(=O)Cn2nnc(C(=O)NCCc3ccccc3)c2N)cc1	none (no result: GLP-1R agonist)
O=C(NCc1cccnc1)C(=O)NCC(c1ccco1)N1CCN(c2ccccc2F)CC1 (stereo not drawn)	ClpP mod 17.8µM
COc1cc2nc(N3CCCN(C)CC3)nc(N3CCN(C)CC3)c2cc1OC	none (no result: GLP-1R inv ag, GLP1R cytotox, GLP-1R agonist)
CC(C(=O)Nc1ccc(C#N)cc1)N(C)CC(=O)Nc1ccccc1Br (stereo not drawn)	GLP-1R inv ag 11µM
Cc1ccc(CCNC(=O)c2ccc3c(Cl)c4c(nc3c2)CCCC4)cc1	none
Cc1ccc(C(C)C)c(OCCn2cc(C(=O)c3ccco3)c3ccccc32)c1	GLP-1R inv ag inconclusive, ClpP mod inconclusive (no result: GLP-1R agonist)
CCC(=O)N1CCN(c2nc(-c3ccccc3)c3c(c2C#N)CCCC3)CC1	GLP-1R inv ag inconclusive, ClpP mod 32µM
CCOc1ccccc1C(=O)N(C)Cc1cc2cc(OC)ccc2[nH]c1=O	ClpP mod 31.6µM
Cc1ccc(CN2CCC(CNC(=O)Nc3cccc(Cl)c3C)C2)cc1 (stereo not drawn)	GLP-1R inv ag inconclusive (no result: GLP-1R agonist)
CC[C@@H]1C(c2ccc(F)cc2)=NN(c2ccc(Br)cc2)[C@H]1C(=O)N1CCOC1=O	GLP-1R inv ag 10µM
Cc1ccc(S(=O)(=O)N2CCC(=O)N(C(COCc3ccc(Cl)cc3)Cc3ccccc3)CC2)cc1 (stereo not drawn)	GLP-1R inv ag 11µM
Nc1ccc(C(=O)OCCCc2nc3ccccc3[nH]2)cc1	ClpP mod 28µM
Cc1ccc(OCCC(=O)OCC(=O)NNC(=O)c2ccccc2)cc1	ClpP mod 25.1µM

Bioassay records from PubChem.
